Source: PubChem BioAssay AID618 (Sanford-Burnham Center for Chemical Genomics, 2007)
The whole screen tested about 87,000 compounds, of which about 540 (0.62%) were called active. No rule for the calls is given here. Shown is part of a subset that was picked to be rich in actives. Measured potencies and affinities stand elsewhere.

Assay: inhibitors of MT1-MMP promoter transcription, cell-based, luciferase reporter, luminescence (AID 618);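 also: actives suppress MT1-MMP promoter-driven transcription so potencies describe inhibitors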
Conditions: MT1-MMP promoter luciferase reporter cells

Structure (SMILES)	outcome
CCOC(=O)C(C)Oc1cccc2c(=O)n(CC(=O)NCc3ccco3)ccc12 (stereo not drawn)	active
COC(=O)c1ccc(C(NC(=O)OCc2ccccc2)/C(F)=C/[C@@H](C)C(=O)NCc2ccc(OC)c(OC)c2)cc1 (stereo partly drawn)	inactive
O=C(CSc1nc2ccsc2c(=O)n1NC(=O)c1ccccc1)NCc1ccco1	inactive
COc1ccc(N/N=C(\C=N\O)C(=O)c2ccc(OC)cc2)cc1	active
CC1CCc2nc(NC(=O)C3CC3)sc2C1 (stereo not drawn)	inactive
Cc1cccc(N2CCN(C(=O)c3cc4c(=O)n(C)c5ccccc5c4n3C)CC2)c1C	inactive
O=C(NCCN1CCOCC1)c1ccc2ccccc2n1	inactive
CCOc1ccc(OCc2cccc(C(=O)N3CCCC3)c2)cc1	inactive
Cn1c(=O)c2c(nc(SCCCC#N)n2Cc2c(F)cccc2Cl)n(C)c1=O	inactive
COc1ccc(NC(=O)/C(Cl)=C(/Cl)S(=O)Cc2ccc(C)cc2)cn1 (stereo not drawn)	active
COc1ccc(OCc2ccc(C(=O)O)cc2)cc1	inactive
Cc1cc(NC(=O)c2ccc3c(c2)OCCO3)no1	active
COc1cc(C(=O)Nc2nc3ccccc3[nH]2)cc(OC)c1OC	inactive
c1ccc(-c2noc(-c3ccco3)n2)nc1	inactive
Brc1ccc(-c2nc(N/N=C/c3cccnc3)c3ccccc3n2)cc1	inactive
O=C(NCCc1nc2ccccc2[nH]1)c1ccc(F)cc1	inactive
CCCCc1ccc(-c2ccc(Br)cc2)nc1	inactive
CCCCOc1ccc(CN2CCCCC2)cc1	inactive
c1ccc(-c2noc(-c3cccc4ccccc34)n2)nc1	active
CCOC(=O)CSc1nnc(N)s1	inactive
COc1ccc(CCNC(=O)Cn2cnc3c(nnn3Cc3ccccc3F)c2=O)cc1OC	inactive

Structure (SMILES)	outcome
Cc1cc(C(=O)CSc2nnc(-c3ccccc3F)o2)c(C)n1Cc1cccs1	inactive
Cc1ccc(-c2nnc(-c3ccc(Br)cc3)o2)o1	inactive
CCOCCOC(=O)c1[nH]c2c(c1C)C(=O)CC(c1ccc(N(C)C)cc1)C2 (stereo not drawn)	inactive
Cc1ccccc1S(=O)(=O)Cc1ccc(C(=O)N2CC(C)CC(C)C2)o1 (stereo not drawn)	inactive
CCc1nnc(NC(=O)c2cc3c(s2)CCCCC3)s1	inactive
O=C(Nc1ccc(CN2CCOCC2)cc1)c1cc2ccccc2o1	inactive
c1cc(-c2nc3ccccc3o2)nc(-c2nc3ccccc3o2)c1	inactive
COc1ccc(C(NC(N)=O)c2ccccc2)cc1 (stereo not drawn)	inactive
COCc1nnc(NS(=O)(=O)c2c(C)cc(C)cc2C)s1	inactive
COc1ccc2c(c1)sc1nc(-c3ccccc3)cn12	active
COC(=O)[C@@H]1C[C@@H]2CC[C@@H](O)C[C@@H]2N1Cc1ccc(Cl)cc1	inactive
Fc1ccc2[nH]c3c(N4CCN(c5ccccc5)CC4)ncnc3c2c1	inactive
CCOc1ccc(C2Oc3nc(SC)nnc3-c3ccccc3N2C(C)=O)cc1OC (stereo not drawn)	inactive
Cc1ccccc1C(=O)N1CCC(C(=O)Nc2ccc3c(c2)OCCO3)CC1	inactive
O=C(COc1ccc(Br)cc1CO)Nc1ccccc1F	inactive
O=c1[nH]c(Nc2nc3ccccc3o2)nc2c1CCCC2	inactive
CCCn1nnc(NC(=O)c2cccc(Cl)c2)n1	inactive
COc1ccccc1-c1cc(C(F)(F)F)nc(S(=O)(=O)CCCC(=O)O)n1	inactive
Cc1ccccc1-n1nc(C(=O)c2cccs2)cc(-c2nc3ccccc3[nH]2)c1=N	inactive
CCC(C)NCC(=O)Nc1ccc(-c2nc3cc(NC(=O)CNC(C)CC)ccc3o2)cc1 (stereo not drawn)	inactive
CC(C)c1nnc(NC(=O)c2sc3ccccc3c2Cl)s1	inactive

Structure (SMILES)	outcome
c1ccc(-c2noc(-c3ccc4ccccc4c3)n2)nc1	active
Nc1ccc2nc(-c3ccccn3)[nH]c2c1	inactive
CC(=O)c1ccc(OCC(O)CN2CCC(C)CC2)cc1 (stereo not drawn)	inactive
C=CCNc1nc(N(c2ccccc2)c2ccccc2)nc(-n2ccnc2)n1	inactive
O=C(OCn1ncc(Br)c(Br)c1=O)c1ccccc1Cl	inactive
O=C(c1cc(-c2ccccc2)on1)N1CCCC1	inactive
CCOC(=O)C1=NN(c2ccc(Cl)cc2)C(c2ccccc2)CC1=O (stereo not drawn)	inactive
CCOC(=O)c1cnc(-c2cccc(OC)c2)[nH]c1=O	inactive
COc1cc(C(=O)N2CCN(c3cccc(C)c3C)CC2)cc(OC)c1OC	active
CN(C)c1ccc(-c2noc(-c3ccccc3O)n2)cc1	active
O=C(COc1ccc2ccccc2c1)NC1CC1	inactive
COCCNC(=O)C(c1cccs1)N(CCc1ccccc1)C(=O)Cn1nnc2ccccc21 (stereo not drawn)	inactive
CCOC(=O)c1[nH]c(C)c(C(=O)Nc2ccccc2F)c1C	inactive
COc1ccc(C2C(=O)N(C3CCCCC3)CC(=O)N2Cc2ccc3c(c2)OCO3)cc1 (stereo not drawn)	inactive
COC(=O)c1sc(NC(=O)c2ccoc2C)nc1C	inactive
Cc1ccc(OCc2nc(-c3ccccn3)no2)cc1	inactive
CCCS(=O)(=O)C(=C1NCCO1)S(=O)(=O)CCC	inactive
O=C(O)c1c2c(nc3ccc(F)cc13)CCC2	inactive
COc1ccc(Nc2nc(N3CCCC3)c3ccccc3n2)cc1	inactive
Cc1cc(=O)oc2cc(OCC(=O)Nc3nnc(C(C)C)s3)ccc12	inactive
CCOC(=O)c1c(C)sc2c1N(C(C)=O)c1cc(Cl)ccc1S2	inactive
